This assay in a line: HeLa cell cytotoxicity, dose response, cytotoxicity control, 24 h, plate reader, dry powder (AID 686928).

Potency and affinity values are given separately. The source made the active and inactive calls. A call without a number means that no potency is given here. The rule behind the calls is not given here.

Our source for the outcome values is PubChem BioAssay AID686928 (Broad Institute, 2013).

Regarding `CCn1nnnc1NC(C)c1ccc(N2CCCC2)cc1` (configuration not stated), the outcome was inactive.

Regarding `O=C(Cc1ccc(-c2ccccc2)cc1)N[C@@H]1CCOC1` (racemic), the molecule was called inactive.

In the case of `O=c1ncn(-c2ccc(Cl)c(Cl)c2)c2ccccc12`, the molecule was classed as inactive.

`O=C(O)c1ccccc1Nc1cccc(Cl)c1`: the result was inactive.

Regarding `Cc1ccc2cc3c(NC(=O)c4cc5ccccc5o4)nn(C)c3nc2c1`, the outcome was inactive.

As for `Cc1ccc2cc3c(NC(=O)c4ccoc4)nn(C)c3nc2c1`, the molecule was classed as inactive.

`CCOC(=O)c1ccccc1Nc1cccc(Cl)c1`: the molecule was called inactive.

Turning to `CCc1nc(=O)c2ccccc2n1-c1cccc(Cl)c1`, the result was inactive.

Consider `CC(C)(C)OC(=O)N1CCC(C(=O)Nc2nnc(-c3ccc4c(c3)OCCO4)o2)CC1`, for which the outcome was inactive.

Regarding `COc1ccc(-c2nnc(NC(C)=O)o2)cc1`, the result was inactive.

With `O=c1ncn(-c2cccc(Cl)c2)c2ccccc12`, the result was inactive.

As for `O=c1ncn(-c2ccccc2)c2ccccc12`, the outcome was inactive.

For `Cc1ccc2c(=O)ncn(-c3cccc(Cl)c3)c2c1`, the result was inactive.

Turning to `O=c1ncn(-c2cccc(Cl)c2)c2cccc(Cl)c12`, the result was inactive.

As to `Cc1cc(F)cc2nc3c(cc12)c(NC(=O)c1ccco1)nn3C`, the molecule was classed as inactive.

For the molecule `O=c1ncn(-c2cccc(Cl)c2)c2ccc(Cl)cc12`, the molecule was classed as inactive.

Take `Cc1cccc(-n2cnc(=O)c3ccccc32)c1`: the molecule was classed as inactive.
